The list is not random: actives were taken first. Their share in the collection is about 2.5%.
mut p53 SMM – binders of human mutant p53, primary screen, biochemical, small molecule microarray, anti-GST fluorescence; AID 624136, 2012; small molecule microarray binding; mutant tumor protein p53 (GST-tagged), Homo sapiens; 17,000 tested, 0.4% active; calls only;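 active = compounds whose four printed spots each glow above background more than chance allows, each with a p-value under 7%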
Myc binder – binders of human c-Myc, primary screen, biochemical, small molecule microarray, anti-His fluorescence; calls only; Myc proto-oncogene protein (Homo sapiens), P01106; 17,000 tested, 1.5% active; His-c-Myc binding; AID 624141, 2012;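 active = spot fluorescence over background with P-value below 7% in all four replicate spots, showing protein binding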
Target sequence (P01106 whole entry, looked up): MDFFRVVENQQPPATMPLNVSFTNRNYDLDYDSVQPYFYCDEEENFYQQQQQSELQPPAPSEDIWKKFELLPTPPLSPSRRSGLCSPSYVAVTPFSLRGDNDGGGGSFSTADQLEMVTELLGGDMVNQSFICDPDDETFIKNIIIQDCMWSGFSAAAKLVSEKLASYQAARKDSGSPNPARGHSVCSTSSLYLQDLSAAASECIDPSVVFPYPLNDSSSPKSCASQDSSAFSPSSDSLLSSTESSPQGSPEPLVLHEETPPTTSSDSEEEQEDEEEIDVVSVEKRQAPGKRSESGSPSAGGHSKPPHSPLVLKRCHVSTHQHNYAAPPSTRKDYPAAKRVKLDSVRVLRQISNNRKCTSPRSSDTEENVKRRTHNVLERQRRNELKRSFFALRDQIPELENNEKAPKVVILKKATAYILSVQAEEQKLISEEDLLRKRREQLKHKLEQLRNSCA
STAT3 binder – STAT3 binders, primary screen, biochemical, small molecule microarray, single point, set 2. calls only. 17,000 tested, 0.2% active. His-STAT3 binding, anti-His fluorescence. Signal transducer and activator of transcription 3 (Homo sapiens), P40763;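 active = compounds whose four printed spots each show fluorescence over background unusually high for their array block, chance value under 7%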
NFkB SMM – binders of NF-kB p50 subunit, primary screen, biochemical, small molecule microarray, anti-His fluorescence; Nuclear factor NF-kappa-B p105 subunit (Homo sapiens), P19838; anti-His fluorescence binding; AID 624139, 2012; calls only; 17,000 tested, 1.3% active;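 active = spot fluorescence over background significantly raised, with a chance value under 7% in all four replicate spots of the compound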;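 also: probe protein is his-tagged human p50 processed subunit at 1 µg/ml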
Calls only; - = inactive; + = active, no number.

SMILES	mut p53 SMM	Myc binder	STAT3 binder	NFkB SMM
CC(C)NC(=O)Nc1ccc2c(c1)C(=O)N([C@H](C)CO)C[C@@H](C)[C@H](CN(C)Cc1ccccc1)OCCCC[C@@H](C)O2	-	-	-	-
O=C(O)CC/C=C/CC1COC(c2ccccc2Cl)OC1c1ccccc1O (configuration not stated)	-	-	-	-
O=C1O[C@H](c2ccccc2)[C@H](c2ccccc2)N2[C@H]1[C@@H](C(=O)N1CCCCCCC1)[C@]1(C(=O)Nc3ccccc31)[C@H]2c1ccc(O)cc1	+	+	-	+
COC(=O)C(CC#Cc1ccc2c(c1)[C@]1(C(=O)N2)[C@H](c2ccc(OCCO)cc2)N2[C@H](c3ccccc3)[C@H](c3ccccc3)OC(=O)[C@H]2[C@@H]1C(=O)N1CCCCCCC1)C(=O)OC	+	-	-	-
O=C1O[C@H](c2ccccc2)[C@H](c2ccccc2)N2[C@H]1[C@@H](C(=O)N1CCCCCCC1)[C@]1(C(=O)Nc3ccc(C#CC4=CCCCC4)cc31)[C@H]2c1ccc(OCCO)cc1	+	+	-	+
C[C@H](CO)N1C[C@H](C)[C@H](CN(C)C(=O)CCC(F)(F)F)OCCCC[C@H](C)Oc2ccc(NS(=O)(=O)c3ccccc3)cc2C1=O	-	+	-	+
C[C@H]1CCCCO[C@H](CN(C)C(=O)Nc2ccc(C(F)(F)F)cc2)[C@@H](C)CN([C@@H](C)CO)C(=O)c2cc(NS(C)(=O)=O)ccc2O1	-	+	+	+
Cc1ccc(NC(=O)CSc2n[nH]c(N)n2)cc1Cl	-	-	-	-
CC(C)NC(=O)Nc1ccc2c(c1)C(=O)N([C@@H](C)CO)C[C@H](C)[C@@H](CN(C)Cc1ccccc1)OCCCC[C@H](C)O2	-	+	-	+
CC(C)NC(=O)N(C)C[C@H]1OCCCC[C@@H](C)Oc2ccc(NC(=O)Nc3ccc(C(F)(F)F)cc3)cc2C(=O)N([C@@H](C)CO)C[C@H]1C	-	+	-	+
CC(C)NC(=O)Nc1ccc2c(c1)C(=O)N([C@@H](C)CO)C[C@H](C)[C@@H](CN(C)S(=O)(=O)c1ccccc1)OCCCC[C@@H](C)O2	-	+	-	+
C=CC1c2cc(O)c(OC)cc2CCN1Cc1cc2c(cc1Br)OCO2 (configuration not stated)	-	-	-	-
Cc1ccc(NS(=O)(=O)c2ccc(NS(=O)(=O)c3ccc4c(c3)OCCO4)cc2)c(C)c1	-	-	-	-
C[C@@H]1CN([C@H](C)CO)C(=O)c2cc(N(C)C)ccc2O[C@@H](C)CCCCO[C@@H]1CN(C)Cc1ccccc1	+	-	+	-
CCOC(=O)CSc1nc(-c2ccccc2)nc2sc3c(c12)CCCC3	-	-	-	-
COC(=O)C(CC#Cc1ccc2c(c1)[C@]1(C(=O)N2)[C@H](C(N)=O)[C@H]2C(=O)O[C@H](c3ccccc3)[C@H](c3ccccc3)N2[C@@H]1c1ccccc1OCCO)C(=O)OC	+	-	-	-
COc1cc(OC)nc(NC(=O)CSc2nc3ccccc3s2)n1	-	-	-	-
COc1ccc(S(=O)(=O)n2nc(C)cc2C)cc1N(C)S(=O)(=O)c1ccccc1	-	-	-	-
CC(C)NC(=O)N(C)C[C@H]1OCCCC[C@H](C)Oc2ccc(NC(=O)Nc3ccc(C(F)(F)F)cc3)cc2C(=O)N([C@H](C)CO)C[C@H]1C	-	-	-	+
COc1ccccc1CCNC(=O)c1c(-c2c(F)cccc2Cl)noc1C	-	-	-	-
Cc1ccc(S(=O)(=O)NC(=O)COc2cccc3ccccc23)c(C)c1	-	+	-	-
C[C@@H]1O[C@@H](O[C@@H]2[C@@H](O)[C@H](O[C@@H]3[C@@H](O)[C@H](C)O[C@@H](O[C@H]4[C@H](O[C@H]5CC[C@@]6(C)C(CC[C@]7(C)C6CC=C6[C@@H]8CC(C)(C)CC[C@]8(C(=O)O)CC[C@]67C)[C@]5(C)CO)OC[C@H](O)[C@@H]4O)[C@@H]3O)O[C@H](CO)[C@H]2O[C@@H]2O[C@H](CO)[C@@H](O[C@@H]3OC[C@@H](O)[C@H](O)[C@H]3O)[C@H](O)[C@H]2O)[C@H](O)[C@H](O)[C@H]1O (some centres not stated)	-	-	-	+
C[C@H](CO)N1C[C@H](C)[C@@H](CN(C)C(=O)CCC(F)(F)F)OCCCC[C@H](C)Oc2ccc(NS(=O)(=O)c3ccc(F)cc3)cc2C1=O	-	+	-	+
C[C@@H]1CCCCO[C@H](CN(C)C(=O)Nc2ccc(C(F)(F)F)cc2)[C@@H](C)CN([C@@H](C)CO)C(=O)c2cc(NC(=O)Cc3ccccc3)ccc2O1	+	-	-	+
C[C@H](CO)N1C[C@H](C)[C@H](CN(C)Cc2ccncc2)OCCCC[C@H](C)Oc2ccc(NC(=O)Nc3ccccc3)cc2C1=O	+	-	+	-
SMILES	mut p53 SMM	Myc binder	STAT3 binder	NFkB SMM
CC(C)(C)NC(=O)C(OC(=O)c1ccccc1)c1ccco1 (configuration not stated)	-	-	-	-
CC1(C)CC[C@]2(C(=O)OC3OC(CO)C(OC4OC(CO)C(O)C(O)C4O)C(O)C3O)CC[C@]3(C)C(=CCC4[C@@]5(C)CC[C@H](OC6OC(C(=O)O)C(O)C(O)C6O)C(CO)(CO)C5CC[C@]43C)[C@@H]2C1 (some centres not stated)	-	-	-	-
C[C@@H]1CCCCO[C@@H](CN(C)C(=O)Nc2ccc(C(F)(F)F)cc2)[C@H](C)CN([C@@H](C)CO)C(=O)c2cc(NC(=O)c3ccncc3)ccc2O1	-	+	-	+
CC1(C)C[C@H]2C[C@H]3C(Br)=CC2(CO1)C(=O)[C@]31CO1	-	-	-	-
C=CCNC(=O)[C@H]1[C@@H]2C(=O)O[C@@H](c3ccccc3)[C@@H](c3ccccc3)N2[C@@H](c2ccc(O)cc2)[C@]12C(=O)Nc1ccc(C#CCC(C(=O)OC)C(=O)OC)cc12	-	-	-	-
C[C@@H]1CCCCO[C@@H](CN(C)C(=O)Nc2ccc(C(F)(F)F)cc2)[C@H](C)CN([C@H](C)CO)C(=O)c2cc(NS(C)(=O)=O)ccc2O1	-	-	-	-
Cc1ccc(S(=O)(=O)NC(=O)CSc2nc3ccccc3s2)cc1	-	+	-	-
O=C(N1CCCCC1)[C@@]1(Cc2ccccc2)N=C(c2ccc(OCCCO)cc2)O[C@H]1c1ccccc1	-	-	-	-
CC(C)(C)C(=O)CSc1nnc(-c2ccncc2)n1-c1ccc(Br)cc1	-	-	-	-
O=C(NCCNC(=O)c1cc2ccccc2cc1O)c1cc2ccccc2cc1O	-	-	-	-
C[C@@H]1CCCCO[C@H](CN(C)C(=O)Nc2ccc(C(F)(F)F)cc2)[C@H](C)CN([C@@H](C)CO)C(=O)c2cc(NS(C)(=O)=O)ccc2O1	-	-	+	-
C[C@@H]1CCCCO[C@H](CN(C)Cc2ccccc2)[C@H](C)CN([C@@H](C)CO)C(=O)c2cc(N(C)C)ccc2O1	-	-	-	-
COC(=O)c1c(NC(=S)Nc2cccc(S(=O)(=O)N3CCOCC3)c2)sc2c1CCC2	-	-	-	-
O=C(CSc1nc(O)cc(=O)n1-c1ccccc1)N1CCc2ccccc21	+	-	-	-
Cc1c(O)ccc(-c2[nH]ncc2-c2nncn2-c2ccccc2)c1O	-	-	-	-
Cc1ccc(S(=O)(=O)Nc2ccc3c(c2)C(=O)N([C@@H](C)CO)C[C@H](C)[C@@H](CN(C)C(=O)CCC(F)(F)F)OCCCC[C@H](C)O3)cc1	-	-	-	+
O=C1O[C@H](c2ccccc2)[C@H](c2ccccc2)N2[C@H]1[C@@H](C(=O)N1CCCCCCC1)[C@]1(C(=O)Nc3ccc(C#CC4(O)CCCCCC4)cc31)[C@H]2c1ccccc1OCCO	+	-	-	-
CC(C)NC(=O)N(C)C[C@@H]1OCCCC[C@@H](C)Oc2ccc(NC(=O)Nc3ccc(C(F)(F)F)cc3)cc2C(=O)N([C@@H](C)CO)C[C@H]1C	-	-	-	-
CCOc1cc(C(=O)O)cc(I)c1OCC(=O)O	-	+	-	+
COc1ccc(S(=O)(=O)N(C)CC(=O)Nc2ccccc2)cc1Cl	-	-	-	-

Bioassay records from PubChem.
